Data on 125 compounds can be found in PubChem BioAssay AID618 (Sanford-Burnham Center for Chemical Genomics, 2007).

Screen size: about 87,000 compounds; about 540 (0.62%) were called active. The sample holds actives, similar compounds and a random draw of the others, so the mix is not that of the screen. No rule for the calls is given here. Results with a measured potency or affinity are listed apart.

The test can be described thus: inhibitors of MT1-MMP promoter transcription, cell-based, luciferase reporter, luminescence (AID 618).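 Also: actives suppress MT1-MMP promoter-driven transcription so potencies describe inhibitors.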 As to conditions: MT1-MMP promoter luciferase reporter cells. (In general: In a reporter assay the amount or activity of a reporter protein is the signal.)
As for `CCn1c(C)nc2cc(-c3nnc(-c4c(-c5ccccc5)noc4C)o3)ccc21`, the outcome was inactive. For the compound `Clc1ccc2nc(N3CCCCC3)sc2c1`, the outcome was inactive. In the case of `CCN1CCN(c2ncnc3c2cnn3-c2ccc(Cl)cc2)CC1`, the compound was classed as inactive.

For the compound `COc1cc(/C=N/NC(=O)CCc2c(C)n[nH]c2C)ccc1O`, the result was inactive. For the compound `COC(=O)Cc1ccc(NC(=O)c2ccc(C)c(C)c2)cc1`, the compound was classed as inactive. The value for `Cc1cc(C)n(-c2nnc(C)n2/N=C/c2cc(Br)ccc2OCc2ccccc2)n1` was “inactive”; that for `CCCCC(CC)CNC(=O)C1CCCN(S(=O)(=O)c2cnc[nH]2)C1` (stereo not given) was “inactive”. As to `COc1ccc(S(=O)(=O)NCC(c2cccnc2)N2CCN(C)CC2)cc1C` (stereo not given), the compound was classed as inactive. Take `CC(C)(C)S(=O)(=O)c1ccc2nc3c(n2c1)CCCC3`: the call was inactive. As to `O=C(Nc1cccc(-c2cnc3ccccc3n2)c1)c1ccco1`, the outcome was inactive.

As to `O=S(=O)(Nc1cccc2c1ccc1cccn12)c1cccs1`, the call was inactive. With `CCC(=O)Nc1cc2c(cc1C(C)=O)OCCO2` the entry was “inactive”; with `COc1ccc(OC)c(Nc2cc(-c3ccccc3)nc(N)n2)c1`, “active”; with `CCSC1=C(C#N)C(c2ccc(C)s2)CC(=O)N1` (stereo not given), “inactive”. Take `COc1cc(C)c(Cl)cc1S(=O)(=O)n1cnc(C)c1`: the call was inactive.

As to `CCN(CC)S(=O)(=O)c1ccc2nc(NC(=O)c3cccs3)sc2c1`, the compound was classed as inactive. Regarding `CC1=CCC(C(=O)O)C(C(=O)Nc2nc3ccc(S(C)(=O)=O)cc3s2)C1` (stereo not given), the outcome was inactive.

As to `CSc1cc(-c2ccccc2)n(Cc2c(Cl)cccc2Cl)c(=O)c1C#N`, the outcome was active. For `Cc1cc(C)nc(NC2=NC3CCCCC3N2)n1` (stereo not given), the result was inactive. `COc1ccccc1C(=O)Nc1ccc2c(c1)OCCO2`: the compound was classed as inactive. `Cc1ncc(S(=O)(=O)c2ccc(Cl)cc2)c(-c2ccccc2)n1`: the result was inactive. For the compound `c1ccc(SCc2nc(-c3ccccn3)no2)cc1`, the outcome was inactive.

In the case of `Cc1ccc(-n2ncc3c(NCCCOC(C)C)ncnc32)c(C)c1`, the compound was classed as inactive. On to `CCN1CC=C2C(C#N)=C(N)C(C#N)(C#N)[C@H](c3ccoc3)[C@H]2C1`, for which the result was inactive. Turning to `O=C(N1CCCC1)N1CCN(c2ncnc3c(-c4ccc(Cl)cc4)nsc23)CC1`, the compound was called inactive. `COc1cccc(C2NC(=O)NC(C)=C2C(=O)OCCSC)c1OC` (stereo not given): the result was inactive. For `O=C(c1ccco1)N1CCN=C1SCc1ccc(F)cc1`, the compound was called inactive. With `COc1ccc(CCN2CCC(Nc3nc4ccccc4n3Cc3ccc(F)cc3)CC2)cc1` the entry was “active”; with `CCOC(=O)c1nn(-c2ccc3c(c2)OCO3)cc1O`, “inactive”; with `COc1ccc(-c2c(C)n([O-])c(C)c(C)[n+]2=O)cc1`, “inactive”. With `Cc1ccc2nc(N/N=C\c3ccc([N+](=O)[O-])o3)nc(-c3ccccc3)c2c1` the entry was “inactive”.

`Cc1ccc(S(=O)(=O)NCCC(=O)Nc2nnc(C)s2)cc1`: the call was inactive. As to `CN1/C(=C\C(=O)c2ccco2)C(C)(C)c2ccccc21`, the result was inactive.

Take `c1nc(N2CCOCC2)c2[nH]cnc2n1`: the result was inactive. Consider `CCCc1[nH]n(-c2nc3ccccc3s2)c(=O)c1C=NCC(C)C`, for which the outcome was inactive. `Cc1onc(-c2ccccc2)c1C(=O)Nc1cc(C(F)(F)F)ccc1N1CCOCC1`: the compound was called active. The value for `CCOc1ccc(OCc2ccc(C(=O)Nc3cccc(C)n3)o2)cc1` was “inactive”; that for `O=C(Cn1nc(C(=O)O)c2ccccc2c1=O)NCCC1=CCCCC1` was “inactive”. With `O=C(COc1ccc(Cl)cc1Cl)Nc1ccc(Cl)cn1` the entry was “inactive”; with `Cc1ccc2cc3c(N)c(C(=O)N4CCOCC4)sc3nc2c1`, “inactive”.

Consider `CCOC(=O)CCn1c(=O)c2c(nc(Br)n2Cc2ccccc2)n(C)c1=O`, for which the outcome was inactive.

As to `COCCNC(=O)Nc1ccc2nc(C)sc2c1`, the compound was classed as inactive. For the compound `COc1ccc(-c2cc3nc(C)c(CCC(=O)NC(C)CCc4ccco4)c(C)n3n2)c(OC)c1` (stereo not given), the call was inactive. Regarding `COC(=O)[C@@]1(Cc2ccc(OC)cc2)[C@H]2c3cc(C(=O)N4CCCC4)n(CCF)c3C[C@H]2CN1C(=O)c1ccccc1`, the call was inactive. Regarding `CN(C1=NC(=O)C(CC(=O)Nc2ccc(Br)cc2)S1)c1ccc(O)cc1` (stereo not given), the call was inactive. With `CCCOCCOC(=O)c1[nH]c2c(c1C)C(=O)CC(c1cc(OC)ccc1OC)C2` (stereo not given), the compound was classed as inactive. Regarding `COc1ccc(S(=O)(=O)Nc2cc(Cl)ccc2OC)cc1`, the compound was classed as active. `CCCC(C)NC(=O)C1CCN(S(=O)(=O)c2ccccc2)CC1` (stereo not given): the result was inactive.

On to `O=S(=O)(/N=C(\c1ccccc1)N1CCOCC1)c1cccs1`, for which the result was inactive. Take `COC(=O)c1ccc(Oc2nc(C)cc(Oc3ccccc3)n2)cc1`: the outcome was inactive. With `CCOC(=O)c1ccc(CC(=O)c2oc3cc(O)ccc3c2C)o1` the entry was “inactive”; with `CC1(C)CC(=O)C2=C(C1)Nc1ccccc1NC2c1cccnc1` (stereo not given), “inactive”; with `CC(C)(C)c1ccc(OCc2nc(-c3ccccn3)no2)c(Br)c1`, “inactive”. On to `CCOC(=O)c1c(C)sc2c1N(C(=O)CN(CC)CC)c1cc(Cl)ccc1S2`, for which the outcome was inactive.

On to `Cc1ccc(C2C(C#N)=C(N)Oc3n[nH]c(C)c32)cc1` (stereo not given), for which the call was inactive.

As for `CC(=O)Nc1nnc(Cc2ccccc2)s1`, the result was inactive. As to `CCOc1ccc(C2Oc3nc(SC)nnc3-c3ccccc3N2C(C)=O)cc1OC` (stereo not given), the call was inactive. With `COCCn1c(C)cc(C(=O)COC(=O)c2ccc(-n3nc(C)cc3C)cc2)c1C` the entry was “inactive”. As for `Cc1cc(Cl)cc(C)c1OCCCCN1CCOCC1`, the result was inactive.

Regarding `CN(C)c1ccc(N/C=C/C(=O)C(C)(C)C)cc1`, the call was inactive. The value for `CC(C)Cn1c(N)c(S(=O)(=O)c2cccs2)c2nc3ccccc3nc21` was “inactive”. As for `Cc1c(NC(=O)c2ccccc2)c(=O)n(-c2ccccc2)n1C`, the result was inactive. On to `c1ccc(-c2cn3c4c(sc3n2)CCCC4)cc1`, for which the compound was classed as active. On to `CCOC(=O)COc1nc(Nc2ccccc2C)nc(N(C)C)n1`, for which the outcome was inactive.

As for `COc1ccc(CCN(Cc2cc3cccc(C)c3[nH]c2=O)C(=O)NC2CCCCC2)cc1OC`, the call was inactive.

On to `CCOc1cccc2cc(-c3cn4cc(C)ccc4n3)c(=O)oc12`, for which the call was active.

`COC(=O)c1ccc(Oc2cc(C)nc(-n3nc(C)cc3C)n2)cc1`: the compound was classed as active. With `O=C(c1cccnc1)N1CCCc2ccccc21` the entry was “inactive”; with `C=C(C)Cn1c(CCNC(=O)C(C)(C)C)nc2ccccc21`, “inactive”; with `Cn1c(=NC(=O)CCl)sc2ccccc21`, “active”. For `O=c1[nH]c(Nc2nc3ccccc3o2)nc2c1CCCC2`, the call was inactive. The value for `Cc1nc(CSc2nc3[nH]ncc3c(=O)n2-c2ccccc2)cs1` was “inactive”; that for `CCCOc1ccc(-c2nnc(-c3ccncc3)o2)cc1` was “inactive”. As for `CC(C)c1ccc2oc(-c3cc(N)ccc3O)nc2c1`, the compound was called inactive. Take `COc1ccc(NC(=O)NC(C)(C(F)(F)F)C(F)(F)F)cc1`: the call was inactive. For the compound `Cc1onc(-c2ccccc2Cl)c1-c1nc(-c2ccccn2)no1`, the call was inactive. With `Cc1ccc(C(=O)N(c2ccccn2)C(C)c2ccco2)cc1` (stereo not given) the entry was “inactive”; with `COc1ccc(/C(C)=N\n2cnnc2)cc1`, “inactive”.

Consider `CCn1cnc2c1c(=O)n(Cc1csc(-c3ccccc3)n1)c(=O)n2Cc1ccccc1`, for which the compound was called inactive. With `COc1cccc(-c2nc3ccccc3s2)c1`, the result was inactive. In the case of `Clc1ccc2c(c1)C1OCCC1C(c1ccco1)N2` (stereo not given), the call was inactive. For `CCOC(=O)c1sc2nc3c(cc2c1N)COC(C)(C)C3`, the result was inactive. In the case of `COc1ccc(CC(=O)N2CCC(Nc3nc4ccccc4n3Cc3ccc(F)cc3)CC2)cc1`, the result was inactive. With `CC(=O)c1ccc(Oc2cc(C)nc(NCc3ccccc3)n2)cc1` the entry was “inactive”. With `Nc1ccc(-c2nc3ccc(-c4nc5ccccc5o4)cc3[nH]2)cc1` the entry was “inactive”. Regarding `C/C(=C\C(=O)c1ccc(C)cc1)Nc1cccc(O)c1`, the compound was classed as inactive. With `COC(=O)c1ccccc1NC(=O)NCc1ccco1` the entry was “inactive”; with `CC(=O)c1cccc(NC(=O)c2cc3ccccn3n2)c1`, “inactive”.

Consider `CCN(CC)CCCNC(=O)c1[nH]c(C)c(C(=O)NC2CCCCC2)c1C`, for which the compound was classed as inactive. Consider `CCOC(=O)CN(C(=O)Cn1nnc2ccccc21)C(C(=O)NCCOC)c1ccccc1C` (stereo not given), for which the result was inactive. With `Cc1nc2ccccc2n1-c1nc(-c2ccco2)cc(C(F)(F)F)n1`, the outcome was active. For `O=C(CN1CCN(C(=O)c2ccco2)CC1)Nc1c2c(nc3c1CCC3)CCCC2`, the result was inactive. The value for `O=C(c1cccs1)N(Cc1ccco1)c1nc(-c2ccc(F)cc2)cs1` was “inactive”; that for `O=C(O)c1ccc(COc2ccc(Cl)cc2)o1` was “inactive”.

For the compound `COc1cc(C(=O)Nc2cc(C)ccn2)cc(OC)c1OC`, the compound was classed as inactive.

For `c1c2c(cc3sc(N4CCOCC4)nc13)OCO2`, the compound was called inactive. With `Cc1nc(CC(=O)c2c(C)cc(O)cc2O)cs1` the entry was “inactive”; with `CCC1CCCCN1C(=O)Cn1c(C(=O)OC)cc2ccsc21` (stereo not given), “inactive”. As to `COc1ccccc1-c1nnc2n1N=C(c1ccc(O)c(O)c1)CS2`, the result was inactive.

Turning to `COc1ccc(NC(=O)C(CC(C)C)NC(=O)c2ccccc2C)cn1` (stereo not given), the compound was called inactive. With `CCOC(=O)C1C2C=CC3(CN(CCc4ccccc4)C(=O)C13)O2` (stereo not given) the entry was “inactive”; with `COc1ccc(C2=Nn3c(nnc3-c3ccccc3)SC2)cc1OC`, “inactive”; with `COc1ccc(C(=O)Nc2ccccc2C(=O)NCCN2CCOCC2)cc1`, “inactive”. `O=C(c1cc(-c2ccc(F)cc2)on1)N1CCCC1`: the compound was called inactive. Take `CCCCCSc1nc2c(cnn2-c2ccccc2)c(=O)[nH]1`: the call was inactive. With `CCN(CC)CCCNC(=O)c1cc(-c2ccc(Cl)cc2)on1` the entry was “inactive”. With `Cc1c(C(=O)OC2CCC(C)CC2)[nH]c2c1C(=O)CCC2` (stereo not given) the entry was “inactive”; with `O=C(CCSCCc1ccccn1)Nc1ccc(Br)cn1`, “inactive”. Consider `Nc1ccc2oc(-c3cc(Br)ccc3Cl)nc2c1`, for which the compound was classed as inactive.

As for `Cc1ccc(C(=O)Nc2ccc(CC(=O)O)cc2)o1`, the result was inactive. For `CN(C)S(=O)(=O)c1ccc(C(=O)Nc2ccc(CCC(=O)N3CCCC3)cc2)cc1`, the compound was classed as inactive. For `COc1ccc(-c2nc3ccccc3s2)cc1O`, the compound was called active. As to `COCCn1c(=S)[nH]c2cc(C(=O)NCC3CCCO3)ccc2c1=O` (stereo not given), the compound was classed as inactive. Regarding `Cc1nn(-c2ccccc2)c2c1C1(C(=O)N(C(C)C)c3ccccc31)C(C#N)=C(N)O2` (stereo not given), the result was inactive.

On to `COc1ccc(S(=O)(=O)N[C@@H](Cc2ccccc2)C(=O)N2CC[C@@]3(O)CCCC[C@H]3C2)cc1`, for which the outcome was inactive. For the compound `O=C(Nc1ccc(N2CCCC2)cc1)c1cccc(F)c1`, the compound was classed as active. On to `CS(=O)(=O)N(Cc1ccccc1)c1ccccc1C(=O)N1CCN(c2ccccc2)CC1`, for which the call was inactive. As to `C=CC(O)(C#CCN(CC)CC)c1ccccc1` (stereo not given), the outcome was inactive. In the case of `OCCN1CCN(CCCN2c3ccccc3Sc3ccc(Cl)cc32)CC1`, the compound was called inactive. The value for `N=C1C(c2ccc(Br)cc2)=C(O)C2CCc3ccccc3N12` (stereo not given) was “inactive”; that for `CCCc1cc(C(=O)Nc2nnc(C)s2)cs1` was “inactive”; that for `O=C(O)c1cc(/C=N\O)ccc1OCc1ccccc1` was “inactive”. Turning to `COc1ccc(/C=N/n2c(N)nc3ccccc32)cc1OC`, the compound was called inactive.

With `O=C1C(C=Nc2ccccc2O)=C(O)c2ccccc21`, the result was inactive. Regarding `CCOC(=O)c1c(NC(=O)CN(CC)CC)sc2c1CCC2`, the outcome was inactive.
